Among the data in PubChem BioAssay (NCI) are growth values, retold here.

Some test systems named below: SN12C renal; UO-31 renal; TK-10 renal; ACHN renal; CAKI-1 renal; A498 renal; CCRF-CEM leukemia; MOLT-4 leukemia; SR leukemia; RPMI-8226 leukemia; OVCAR-8 ovarian; OVCAR-5 ovarian; OVCAR-4 ovarian; SK-OV-3 ovarian; IGROV1 ovarian; OVCAR-3 ovarian; HS 578T breast; NCI/ADR-RES ovarian; EKVX NSCLC.
Common to all, as to experiment: NCI-60 one-dose screen, 48 h (100 = growth as untreated, 0 = no growth, -100 = all killed)
Common to all, as to conditions: 10 µM unless noted

This is part of a sample that, as a whole, favours compounds with a hit. Of some 83,000 tested, about 20% had one in any assay.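 Compound tested at a single concentration for 48 hours in 96-well plates; a percent growth value below 10 was scored as active.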 A number with no mark means an inactive call. Activity calls are given as the source filed them.

For the compound `CC/C(=C(\c1ccc(O)cc1)c1ccc(OCCN(C)CCN(C)C(=O)CCCCC(=O)c2c(C)[nH]c(/C=C3\N=C(c4ccc[nH]4)C=C3OC)c2C)cc1)c1ccccc1`, the growth in the experiment with SN12C renal is 82.9%; with UO-31 renal it was 55.8%; with TK-10 renal, 119%; in the experiment on ACHN renal, 92.5%; with CAKI-1 renal, 78.5%; with A498 renal, 66.5%. In addition, the growth was 45.6% in the experiment with CCRF-CEM leukemia; 56% in the experiment with MOLT-4 leukemia; 9.77% (active) in the experiment on SR leukemia; 63.1% in the experiment on RPMI-8226 leukemia; 85.4% with OVCAR-8 ovarian; 108% with OVCAR-5 ovarian. In addition, the growth in the experiment on OVCAR-4 ovarian was 77.7%; in the experiment with SK-OV-3 ovarian it was 123%; in the experiment with IGROV1 ovarian it was 89.5%; with OVCAR-3 ovarian it was 89.4%; in the experiment on HS 578T breast, 97.8%; in the experiment with NCI/ADR-RES ovarian, 97.4%.

As for `COc1ccc(C(=O)COc2ccc(/C=C3\Oc4ccc(Cl)cc4C3=O)cc2)cc1`, the growth is 86.8% in the experiment with EKVX NSCLC; 103% in the experiment on SN12C renal; 83.4% in the experiment with UO-31 renal; 105% in the experiment on TK-10 renal; 98.1% with CAKI-1 renal; 109% in the experiment on A498 renal. The growth in the experiment with CCRF-CEM leukemia was 122%; in the experiment with MOLT-4 leukemia it was -17.8% (active); in the experiment on SR leukemia, -22.4% (active); in the experiment with RPMI-8226 leukemia it was 181%; in the experiment with OVCAR-8 ovarian it was 76.6%; in the experiment on OVCAR-5 ovarian, 103%. The growth in the experiment with OVCAR-4 ovarian was 86.3%; in the experiment on IGROV1 ovarian, 32.9%; in the experiment on OVCAR-3 ovarian, 113%; in the experiment with HS 578T breast it was 91.8%; in the experiment on NCI/ADR-RES ovarian it was 88.6%.

As to `CCN(CC)CCC(=O)Nc1ccc(Cn2nnc3c2C(=O)c2nnn(Cc4ccc(NC(=O)CCN(CC)CC)cc4)c2C3=O)cc1`, the growth with SN12C renal is -50.1% (active); with UO-31 renal, 99.9%; with TK-10 renal, 122%; with ACHN renal, 87.6%; in the experiment on CAKI-1 renal it was 85.9%; with A498 renal, 14.6%. In addition, the growth was -13% (active) with CCRF-CEM leukemia; -28.9% (active) with MOLT-4 leukemia; -18.9% (active) with SR leukemia; -16.6% (active) with RPMI-8226 leukemia; -35.6% (active) in the experiment with OVCAR-8 ovarian; -19.1% (active) in the experiment on OVCAR-5 ovarian. In addition, the growth with OVCAR-4 ovarian is -72.7% (active); in the experiment on SK-OV-3 ovarian it was -8.54% (active); in the experiment with IGROV1 ovarian it was -55.6% (active); in the experiment with OVCAR-3 ovarian, -16.2% (active); with HS 578T breast, 14.2%; with NCI/ADR-RES ovarian, 99.3%.

Consider `COc1ccc2nc3cc(Cl)ccc3c(N3CCN(c4nccc(Nc5ccccc5)n4)CC3)c2c1`, for which the growth in the experiment with SN12C renal is 62%; in the experiment on UO-31 renal it was 43.7%; in the experiment on TK-10 renal it was 65.6%; in the experiment on ACHN renal, 52.1%; with CAKI-1 renal, 51.2%; in the experiment with A498 renal, 16.6%. The growth with CCRF-CEM leukemia was 7.71% (active); in the experiment with MOLT-4 leukemia it was 5.37% (active); with SR leukemia it was 26.9%; in the experiment with RPMI-8226 leukemia it was 45.2%; with OVCAR-8 ovarian, 67.8%; with OVCAR-5 ovarian it was 99.5%. The growth in the experiment with OVCAR-4 ovarian is 50.8%; in the experiment on SK-OV-3 ovarian, 96.2%; in the experiment with IGROV1 ovarian, 78.8%; with OVCAR-3 ovarian, 50.7%; in the experiment on HS 578T breast it was 88.1%; with NCI/ADR-RES ovarian, 69.9%.

Turning to `CC(=O)Oc1cc2cnc3c4cc(OC(C)=O)c(OC(C)=O)cc4ccc3c2cc1OC(C)=O`, the growth with SN12C renal is 14.6%; in the experiment with UO-31 renal, -2.09% (active); in the experiment with TK-10 renal it was 21.8%; with ACHN renal, 15.3%; in the experiment on CAKI-1 renal it was 6.51% (active); in the experiment with A498 renal it was -15.6% (active). Also, the growth is -6.55% (active) with CCRF-CEM leukemia; -6.19% (active) with MOLT-4 leukemia; -8.28% (active) in the experiment on SR leukemia; 12.8% in the experiment with RPMI-8226 leukemia; -22.1% (active) in the experiment with OVCAR-8 ovarian; 54.6% with OVCAR-5 ovarian. Moreover, the growth was -4.13% (active) with OVCAR-4 ovarian; 26.9% with SK-OV-3 ovarian; -12.8% (active) with IGROV1 ovarian; -3.27% (active) with OVCAR-3 ovarian; 28.1% with HS 578T breast; 13.3% with NCI/ADR-RES ovarian.

As to `Cn1cc(-c2csc(-c3cn(C)c4ncccc34)n2)c2ccccc21`, the growth with SN12C renal is 56.4%; with UO-31 renal it was 51.2%; in the experiment on TK-10 renal it was 50.3%; with ACHN renal it was 57.4%; with CAKI-1 renal, 35.1%; in the experiment on A498 renal, -0.625% (active). Also, the growth was 10.1% in the experiment with CCRF-CEM leukemia; 14.6% in the experiment on MOLT-4 leukemia; 9.51% (active) in the experiment on SR leukemia; 22.4% with RPMI-8226 leukemia; 30.2% with OVCAR-8 ovarian; 64.6% in the experiment with OVCAR-5 ovarian. Further, the growth in the experiment on OVCAR-4 ovarian is 71.6%; with SK-OV-3 ovarian it was 36.6%; with IGROV1 ovarian, 42.8%; in the experiment on OVCAR-3 ovarian it was -4.76% (active); in the experiment on HS 578T breast, 46%; in the experiment on NCI/ADR-RES ovarian, 22.8%.

For `O=C(O)c1c([N+](=O)[O-])cnc2ccccc12`, the growth in the experiment with EKVX NSCLC was 58.2%; in the experiment with SN12C renal, 97.2%; with UO-31 renal, 64.9%; with TK-10 renal, 102%; with ACHN renal, 111%; with CAKI-1 renal, 98%. Also, the growth with A498 renal was 118%; with CCRF-CEM leukemia, 127%; with MOLT-4 leukemia, 105%; with SR leukemia, 135%; in the experiment on RPMI-8226 leukemia, 108%; in the experiment with OVCAR-8 ovarian, 96.2%. Besides, the growth is 107% with OVCAR-4 ovarian; 93% in the experiment on SK-OV-3 ovarian; 106% in the experiment on IGROV1 ovarian; 118% with OVCAR-3 ovarian; 113% in the experiment with HS 578T breast; 96.7% with NCI/ADR-RES ovarian.

With `O=C1CC(c2nc3ccccc3[nH]2)CN1C1CCCCC1` (centres undefined), the growth is 108% in the experiment with SN12C renal; 78.4% in the experiment on UO-31 renal; 99.6% with TK-10 renal; 106% in the experiment with ACHN renal; 94.2% in the experiment on CAKI-1 renal; 79.7% with A498 renal. Also, the growth with CCRF-CEM leukemia was 111%; in the experiment with MOLT-4 leukemia, 102%; in the experiment on SR leukemia, 97.4%; in the experiment with RPMI-8226 leukemia, 106%; in the experiment with OVCAR-8 ovarian, 95.2%; with OVCAR-5 ovarian it was 108%. Moreover, the growth in the experiment with OVCAR-4 ovarian was 102%; in the experiment with SK-OV-3 ovarian, 101%; with IGROV1 ovarian, 108%; in the experiment on OVCAR-3 ovarian, 110%; in the experiment on HS 578T breast, 102%; with NCI/ADR-RES ovarian, 94.2%.

Regarding `COc1cc(-c2cnc3nonc3n2)c(OC)c2c1OCO2`, the growth in the experiment on SN12C renal was 100%; with UO-31 renal it was 85.5%; with TK-10 renal, 107%; in the experiment with ACHN renal it was 91.6%; in the experiment on CAKI-1 renal, 99.1%; in the experiment with A498 renal, 88.3%. In addition, the growth was 85.3% with CCRF-CEM leukemia; 83.9% with MOLT-4 leukemia; 50.1% with SR leukemia; 65.7% in the experiment on RPMI-8226 leukemia; 97.8% in the experiment on OVCAR-8 ovarian; 124% with OVCAR-5 ovarian. Also, the growth is 75.3% with OVCAR-4 ovarian; 105% in the experiment with SK-OV-3 ovarian; 82.7% with IGROV1 ovarian; 76.9% with OVCAR-3 ovarian; 105% with HS 578T breast; 99.3% in the experiment on NCI/ADR-RES ovarian.

Take `CC1CN(C(C)C)C(=S)N(c2ccccc2)C1=O` (centres undefined): the growth in the experiment on EKVX NSCLC is 88.6%; with SN12C renal, 101%; with UO-31 renal it was 84.6%; with TK-10 renal it was 112%; with ACHN renal, 100%; in the experiment on CAKI-1 renal it was 68.9%. The growth was 90.6% in the experiment on CCRF-CEM leukemia; 90% with MOLT-4 leukemia; 108% with SR leukemia; 120% in the experiment on RPMI-8226 leukemia; 97.6% with OVCAR-8 ovarian; 90.7% with OVCAR-5 ovarian. The growth with OVCAR-4 ovarian is 112%; with SK-OV-3 ovarian it was 106%; in the experiment on IGROV1 ovarian, 81.5%; in the experiment on OVCAR-3 ovarian it was 99.4%; in the experiment with HS 578T breast, 98%; with NCI/ADR-RES ovarian, 92.7%.
